Bioassay records as filed in PubChem BioAssay.
Compounds with a hit are over-represented: about 6.6% of the library has one in this group of screens.
Beta cell apopt: beta cell apoptosis inhibition. INS-1E cytokine-induced death, ATP luminescence, 48 h; percent of positive-control rescue, neutral wells zero. protection from apoptosis, % (test concentration not listed). actives 0.8% (n = 300,000);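 active = Every replicate reaches about 75%, or at least half do and their mean reaches it too, limit read from the data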;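 also: 0% = cytokine-treated negative control wells and 100% = positive control rescue; higher means more ATP so stronger rescue from cytokine killing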
Gli-Sufu antag: Gli-Sufu pathway antagonism; Sufu-KO-LIGHT fibroblasts, Gli luciferase reporter luminescence; actives 0.74% (n = 340,000); AID 588413; inhibition, % at 5 µM;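 active = inhibition above about 55%, limit read from the data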;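 also: 0% = DMSO-treated cells and 100% = wells with medium but no cells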
Mdm2 MdmX PPI: disrupts the human Mdm2-MdmX interaction; SaOS-2 split-luciferase Mdm2/MdmX complementation, luminescence; inhibition, % at 8 µM; O15151+Q00987; actives 3% (n = 330,000);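 active = inhibition of at least 50% at 8 µM in the primary screen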
MPTP block: inhibitors of mitochondrial permeability transition pore; inhibition, % at 10 µM; AID 602449; isolated mouse mitochondria, Ca2+ swelling absorbance, 30 min; actives 1.4% (n = 360,000);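 active = inhibition of 50% or more, scaled per plate between neutral and stimulator controls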;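 also: 0% = DMSO wells given calcium and 100% = 1 mM EGTA wells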
NR3A LBD binder: modulators (binders) of human NR3A ligand-binding domain | NR3A LBD differential scanning fluorimetry, Tm shift; 0% = protein alone, 100% = glycine-bound protein | Tm shift relative to glycine control, % at 25 µM | actives 2.5% (n = 340,000) | AID 1259313;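 active = melting temperature shift of at least 10% of the positive control shift, at one fixed dose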
CSC inhib: blocks cancer stem cells; cancer stem cell-like cells viability, luminescence; inhibition, % at 7.5 µM; actives 1.1% (n = 300,000); in the data active = inhibition above about 75%; tested in HMLE shEcad cells
MPTP counter: Rhodamine 123 counter-screen of mitochondrial pore hits | shares compounds with MPTP block | isolated mitochondria, membrane potential, Rhodamine 123 fluorescence | inhibition, % at 10 µM | actives 78% (n = 5,000) | AID 624504; in the data active = inhibition above about 22%;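 also: 0% = DMSO vehicle and 100% = positive control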
MPTP swell DR: MPTP inhibition, dose response swelling confirmation | shares compounds with MPTP block | isolated mitochondria swelling, absorbance | IC50, µM | actives 58% (n = 780); in the data active = IC50 below about 20 µM
MPTP cs DR: MPTP inhibitor counter-screen activity, dose response; IC50, µM; isolated mitochondria counterscreen, fluorescence read-out; shares compounds with MPTP block; actives 49% (n = 780); in the data active = IC50 below about 80 µM
* = called active by the depositor; i = inactive; . = no result shown.

SMILES	Beta cell apopt	Gli-Sufu antag	Mdm2 MdmX PPI	MPTP block	NR3A LBD binder	CSC inhib	MPTP counter	others
COc1cccc(C2C3=C(N=C4SCC(=O)N42)c2ccccc2CC3)c1OC (stereo not drawn)	9	-2	13	-4	0	2	.
Nc1nonc1C(=O)NCCNCc1c(OCc2ccccc2F)ccc2ccccc12	9	4	18	95*	-1	28	23*
O=C1C=C(c2c(O)ccc3ccccc23)c2ccccc2C1=O	.	2	.	65*	-8	.	50*
O=S(=O)(N[C@H]1C[C@@H](NS(=O)(=O)OCC(Cl)(Cl)Cl)C2CCCCC21)OCC(Cl)(Cl)Cl (stereo partly drawn)	3	1	.	64*	18*	76*	91*
Cc1nc2ncccn2c1-c1csc(Nc2cccc(C(=O)O)c2)n1	0	8	5	0	0	2	.
CCOC(=O)c1ccc(N/N=C/c2cc(Br)cc([N+](=O)[O-])c2O)cc1	32	0	9	74*	19*	-2	21*
C=CCNCCOc1ccc(C(C)(C)c2ccccc2)cc1	3	1	-6	78*	-1	53	-12	MPTP swell DR=15*;MPTP cs DR=>80
CC(=O)Nc1ccc(NC(=O)c2ccc(S(=O)(=O)N3CCCCCC3)cc2)cc1	.	.	.	0	.	.	.
C[C@H](NC(=O)c1ncn(C)c1C(=O)N[C@@H](C)c1ccccc1)c1ccccc1	-1	-6	4	-2	-1	3	.
CC(=O)Nc1ccc(NC(=O)c2cc(=O)c3ccc(C)cc3o2)cc1	-5	-1	19	1	-2	-8	.
CC1=C(C(=O)OCC(Br)(Br)Br)C(c2cccc([N+](=O)[O-])c2)NC(=O)N1CCCC(=O)O (stereo not drawn)	-4	-3	-11	0	-7	4	.
CCN(C(=O)CSc1nnc(C)n1Cc1ccccc1)C1CCS(=O)(=O)C1 (stereo not drawn)	1	-23	2	1	-5	-13	.
COCCNC(=O)C1C(=O)Nc2ccccc2C(=O)N1Cc1ccccc1 (stereo not drawn)	.	.	.	-2	.	.	.
Cc1nn(-c2ccccc2)c(C)c1/C=N/NC(=O)c1cc(C2CC2)[nH]n1	3	-2	-4	-2	-1	-8	.
CCOC(=O)c1ccc(NC(=S)Nc2ccc3[nH]c(=O)[nH]c3c2)cc1	-2	-3	6	74*	1	-6	59*
CC1CCC2C(=O)N(c3ccc(Cc4ccncc4)cc3)C(=O)C2C1 (stereo not drawn)	8	43	-9	87*	0	-3	89*
CCOc1ccc(S(=O)(=O)N=C(c2ccccc2)N2CCOCC2)cc1	-2	5	7	-1	-2	-15	.
COc1cc2c(cc1OC)-c1cc(Nc3cccc(F)c3)nc(=O)n1CC2	.	10	40	0	-2	.	.
Cc1ccc(C(CNS(=O)(=O)c2ccc(Br)cc2)N2CCN(C)CC2)cc1 (stereo not drawn)	5	13	23	78*	0	1	-16	MPTP swell DR=13*;MPTP cs DR=>80
COc1ccc(CNC(=S)Nc2ccc(Br)cc2)cc1	-9	2	18	88*	-4	4	92*
Cn1cc(/C=N/NC(=O)c2ccccc2O)c2ccccc21	2	-11	11	0	9	-9	.
O=C(Nc1ccc(Cl)cc1)Nc1nnc(CSc2ccc(Cl)cc2)s1	7	34	-6	85*	27*	.	63*
CC1(C)CC(=O)C2=C(C1)NC1=C(C(=O)c3ccccc31)C2c1cccnc1 (stereo not drawn)	4	14	25	1	-1	-25	.
Oc1ccc(Cl)cc1CNc1ccc(Br)cn1	4	-14	-145	58*	-2	-12	62*
COC(=O)c1c(NC(=O)c2ccccc2)sc2c1CC(C)(C)NC2(C)C	0	33	42	73*	-2	-5	-5	MPTP swell DR=18*;MPTP cs DR=>80
SMILES	Beta cell apopt	Gli-Sufu antag	Mdm2 MdmX PPI	MPTP block	NR3A LBD binder	CSC inhib	MPTP counter	others
CC(C)CC(=O)NC(c1ccccc1Cl)c1c(O)ccc2ccccc12 (stereo not drawn)	-1	-11	21	76*	-3	16	86*
Cc1cc(C)c2c(N=NN3CCCCC3)[nH]nc2n1	.	-17	14	0	-1	-1	.
COc1ccc(S(=O)(=O)N2CCOCC2)cc1NC(=O)c1cccc2c(=O)c(C)c(-c3ccccc3)oc12	19	24	39	3	-2	11	.
Nc1nc(C23CC4CCC(CC(C4)C2)C3)cs1	-6	2	18	64*	-2	7	-4	MPTP swell DR=i;MPTP cs DR=>80
CCC(C)NS(=O)(=O)c1ccc(S(=O)(=O)N2CC=C(c3ccc(F)cc3)CC2)cc1 (stereo not drawn)	14	12	27	66*	-4	10	56*
CC(C)[C@H](NC(=O)OC(C)(C)C)c1nnc(S(=O)(=O)Cc2c(F)cccc2Cl)o1	7	1	30	-4	0	44	.
CCOc1cc(/C=C/C(=O)c2ccc(O)cc2)ccc1OCC(=O)N(C)C	-10	8	50	-1	-5	-7	.
COc1cc(NC(=S)Nc2ccc(Br)cc2Cl)c(OC)cc1Cl	-11	-6	-38	90*	-2	7	89*
Cc1c(C(=O)N(C)CCOc2ccccc2)oc2c(Cl)cccc12	-7	-9	-24	1	0	.	.
O=C(Nc1cc(Cl)cc2c1-c1ccc(Cl)cc1C2O)C(Cl)Cl (stereo not drawn)	.	-2	.	93*	3	.	76*
c1ccc(COc2ccc(CNCc3cccs3)cc2)cc1	10	-12	-2	96*	-1	45	-1	MPTP swell DR=6.4*;MPTP cs DR=31*
CCN1CCN(C(c2cccnc2)c2c(NC(=O)c3ccco3)sc(C)c2C)CC1 (stereo not drawn)	.	1	-9	-2	2	.	.
CC(C)(C)c1ccc(OCC(=O)N2CCCCCC2)c(Br)c1	.	-12	-63	1	6	29	.
COc1ccc(Cl)cc1N1CCN(CCNC(=O)Nc2ccccc2C)CC1	-6	-8	7	94*	-8	19	-7	MPTP swell DR=i;MPTP cs DR=32*
FC(F)(F)c1ccccc1NC(=S)Nc1cccc(Cl)c1	3	0	-3	97*	14*	-7	89*
O=C(Nc1ccc(S(=O)(=O)N2CCCCC2)cc1)C1CCCO1 (stereo not drawn)	0	0	16	0	1	-8	.
C=CC(C)(C)c1c2occc2c(O)c2ccc(=O)oc12	.	5	18	74*	-4	.	84*
CCCCCCC1CC(CSC(=N)N)OC1=O (stereo not drawn)	-19	11	-12	91*	1	4	-5	MPTP swell DR=i;MPTP cs DR=>80
O=C(CN1CCN(S(=O)(=O)c2ccc(Br)s2)CC1)N1CCc2ccccc21	.	.	.	-1	.	.	.
Cc1ccc(S(=O)(=O)Nc2cccc3ncccc23)cc1	1	2	2	0	0	-6	.
